{"source": "the supplement of paper PMC6555819"}
{"system": "VDR:RXRa (NR concentration 270 nM, RXRa partner concentration 90 nM)", "test": "PBM binding z-score (relative to random genomic background probes); higher = stronger binding; sequences stand for … in GC…GCGATTGACAGCGTAGAATGAAGG", "description": "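Protein-binding microarray (Agilent 4x180K custom design, double-stranded 60-nt probes: 5' GC cap, 34-nt variable region, 24-nt constant primer region; full probe sequence given). Purified or IVT nuclear receptor:RXRα heterodimers (3:1 NR:RXRα, mostly 270:90 nM) or homodimers were incubated for 1 h in PBS with 2% milk and no ligand, then detected with Alexa488 antibodies. Fluorescence from o1-orientation probes (~5 replicates averaged) was converted to z-scores against 500 random hg19 background probes. Variable regions are seed direct-repeat (DR0–DR5) sites, all their single-nucleotide variants and half-site ablations.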"}
{"sequence": "GGAACGAGGGCAAGTTGATCGCAGAGTTTGATGG", "PBM binding z-score": 0.673}
{"sequence": "TCTTGTAGATCAAGCAGGTAAAGAAAGCCTGAGT", "PBM binding z-score": 0.212}
{"sequence": "CTTCCAAGGTCAATGCTAGGTCAGTGAAAGCATT", "PBM binding z-score": 4.72}
{"sequence": "ACTATTAGTTGAGACGAGGGCAACCGCTAGGTTG", "PBM binding z-score": 0.628}
{"sequence": "CCTCGGAGGACAAAAGGAGGTCAGAGCTGCCAGA", "PBM binding z-score": 1.97}
{"sequence": "TCGAGTAGGTTAGGGGCAGTCAGAATGGCGTCGA", "PBM binding z-score": 0.0468}
{"sequence": "CCGACTGGGGTAGAAAGGTTACCATACCATCCGG", "PBM binding z-score": 0.692}
{"sequence": "CCAGACAGGTGAGAAGGTAACACAGCCTCGATTA", "PBM binding z-score": 0.086}
{"sequence": "TCTAGTTGGGCAAAGGTCACACACTCGAAATGCG", "PBM binding z-score": 4.65}
{"sequence": "AGAATGAGGTTACCAAAGCTCAGGGAAACGCTTG", "PBM binding z-score": 0.99}
{"sequence": "CGAACAAGGTCAGAACAGGACAGTGAAGGATGAT", "PBM binding z-score": 3}
{"sequence": "CGAGCGAGGGCATGAGTTGATAGCAAATGCCGAT", "PBM binding z-score": 1.3}
{"sequence": "TATACAGGGTCAAAGGCCAGAGTGCGAATGTCGA", "PBM binding z-score": 4.88}
{"sequence": "CTAGCAAGGTGAACAAGGTCGTTGATTACTATTC", "PBM binding z-score": 6.05}
{"sequence": "CGAACAAGGTCAAGGACAGTGAATCTCCGCACGC", "PBM binding z-score": 4.11}
{"sequence": "TCTTTTAGTTGATTAGGGCAACCGAAACAGCGGA", "PBM binding z-score": 0.986}
{"sequence": "ATCTCTAGGTAACAAGTTCAGTGGAAGAGAGGAC", "PBM binding z-score": 2}
{"sequence": "CGTCCAAGGTCAGAGAGGTCAGTCAATGCCGAGT", "PBM binding z-score": 7.68}
{"sequence": "CGTCCAAGGTCAATGCTAGGTCTGTGAAAGCATT", "PBM binding z-score": 3.76}
{"sequence": "AGTCAAAGTTCACTAGTTAACGTAAGATTCAGCT", "PBM binding z-score": 3.88}
{"sequence": "CTCGAAAGGTCGTGCTCAGTTGAGTATACCAAAC", "PBM binding z-score": 3.59}
{"sequence": "AGAAGGAGGTTATACGTAGATCAGGGAAGAAAGT", "PBM binding z-score": 0.711}
{"sequence": "CGTCAAAGTTCAAAGTAACGTAACAGAAAGCAGC", "PBM binding z-score": 4.09}
{"sequence": "TCGAGTAGGTTACCAATAGGGCATTCAGCTTTCT", "PBM binding z-score": 0.152}
{"sequence": "AGGATGAGGTTAAGATCAGGGAAACAGAATACAT", "PBM binding z-score": 1.39}
{"sequence": "AGAACGAGGGCACGCTAAGTTGATAGCAGAGTAG", "PBM binding z-score": 1.65}
{"sequence": "GCTTACGGGTCAAAGGTTATTGCATGAATAGAAT", "PBM binding z-score": 5.54}
{"sequence": "ACTTACGGGTCCACGAGGTTATAGCACGCGTATA", "PBM binding z-score": 3.52}
{"sequence": "TCTTGTAGAGCAAAGGTTAAGAAAGCCGAAGCCT", "PBM binding z-score": 0.679}
{"sequence": "TCTGCTAGGTCAGTTGGTCAGCTATCGAGCTGCC", "PBM binding z-score": 0.206}
{"sequence": "ACTATTAGTTGAGACGAGGGCAACCTATAGGTTG", "PBM binding z-score": 0.781}
{"sequence": "ATCTCTAGGTAAGACTCAGTTCAGTGTAGAACGC", "PBM binding z-score": 1.02}
{"sequence": "CCTCGGAGGACAGATGGTCAGAGCTGTCCGCTTT", "PBM binding z-score": -0.581}
{"sequence": "CCCACTGGGCCACGAAAGGTCATTGATTCAGTGA", "PBM binding z-score": 4.18}
{"sequence": "TCTTGTAGATCAGGAGGTTAAGAAAGCTGGCCAA", "PBM binding z-score": 0.556}
{"sequence": "AGAACGAGGGCACGCTGAGTTGATAGCCGAGTAG", "PBM binding z-score": 2.07}
{"sequence": "TCTATTAGATGATTAGGGCAACCGAAACAGCGGA", "PBM binding z-score": 0.44}
{"sequence": "ACTCGGAGGACAAGGGTCAGAGCTACGCCAGTGA", "PBM binding z-score": 1.91}
{"sequence": "ATTCGGAGGACAAAGGTCAGAGCTACGCCAGTGA", "PBM binding z-score": 3.4}
{"sequence": "CGAACTAGGTCAGAACAGGTCAGTGAAGGATGAT", "PBM binding z-score": 2.68}
